Test results from PubChem BioAssay (NCI).
This is part of a sample that, as a whole, favours compounds with a hit. Of some 83,000 tested, about 20% had one in any assay.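 Method: cells in 96-well plates; compound added at one concentration; 48 h incubation; percent growth measured; values under 10 scored active.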 Unmarked numbers belong to inactive results. The source made the active and inactive calls.

Legend:
Experiment in all cases: NCI-60 one-dose screen, 48 h (100 = growth as untreated, 0 = no growth, -100 = all killed)
Details in all cases: 10 µM unless noted
[1] = test system: SR leukemia
[2] = test system: RPMI-8226 leukemia
[3] = test system: OVCAR-8 ovarian
[4] = test system: OVCAR-5 ovarian
[5] = test system: OVCAR-4 ovarian
[6] = test system: SK-OV-3 ovarian
[7] = test system: IGROV1 ovarian
[8] = test system: OVCAR-3 ovarian
[9] = test system: HS 578T breast
[10] = test system: NCI/ADR-RES ovarian
[11] = test system: T-47D breast
[12] = test system: BT-549 breast
[13] = test system: MDA-MB-435 melanoma
[14] = test system: SW-620 colon
[15] = test system: MCF7 breast
[16] = test system: HCT-116 colon
[17] = test system: HCC-2998 colon
[18] = test system: KM12 colon

Row | SMILES | growth [1] | growth [2] | growth [3] | growth [4] [%] | growth [5] [%] | growth [6] | growth [7] [%] | growth [8] | growth [9] [%] | growth [10] | growth [11] | growth [12] | growth [13] | growth [14] | growth [15] | growth [16] | growth [17] | growth [18]
1 | CCN(CC)Cc1cc(Nc2ccnc3ccc(OC)cc23)ccc1O | 7.65% (active) | 48.5% | 28.4% | 55 | 55.3 | 73.6% | 23.8 | 50.8% | 77.2 | 35.8% | -43.9% (active) | 55.2% | 47.6% | 27.5% | 22.9% | 16.2% | 32.8% | 42.2%
2 | CCCCCCCOc1cccc(/C=C2\N=C3SCCCN3C2=O)c1 | 105% | 91.7% | 102% | 115 | 85.6 | 107% | 98.7 | 90.6% | 109 | 97% | -15.5% (active) | 100% | 100% | 99.3% | 92.1% | 88.6% | 110% | 85.8%
3 | O=C1SCN(Cc2ccccc2)CN1Cc1ccccc1 | 8.82% (active) | 43.7% | 90.7% | 105 | 109 | 107% | 97.2 | 105% | 95.5 | 100% | 52.2% | 131% | 73.3% | 34.3% | 22.1% | 70.5% | 115% | 32.4%
4 | COc1ccc(C2=NNC(c3ccc(Oc4nc5c(c(=O)n(C)c(=O)n5C)n4C)c(OC)c3)C2)cc1 (stereo not given) | 62.7% | 80.4% | 94.4% | 102 | 98.1 | 117% | 105 | 108% | 89.4 | 87.2% | 86.3% | 88.6% | 93% | 109% | 87.6% | 98.2% | 102% | 97.6%
5 | O=C(CC(=O)C(F)(F)C(F)(F)C(F)(F)F)c1cc2ccccc2o1 | 101% | 109% | 102% | 103 | 98.6 | 105% | 110 | 106% | 103 | 102% | 96% | 111% | 104% | 97.6% | 103% | 102% | 113% | 104%
6 | NS(=O)(=O)c1ccc(CCn2c(SCC(=O)N/N=C/c3cccnc3)nc3ccccc3c2=O)cc1 | 65.3% | 49.7% | 75.1% | 108 | 94.6 | 115% | 104 | 84.7% | 82.7 | 105% | 65.9% | 79% | 93.7% | 96.7% | 79.6% | 77.3% | 111% | 81.8%
7 | CCCCCCCCCCCCCCCC1=NCCN1 | -44.9% (active) | 40.8% | 84.5% | 69 | 78 | 99.2% | 42.3 | 77% | 84.4 | 75.4% | -15.4% (active) | 98% | 0.615% (active) | 7.4% (active) | 32% | 34.6% | 73.8% | 64.1%
8 | COc1cccc(-c2nc3sccn3c2-c2ccnc(NCCN3CCCN(C)S3(=O)=O)n2)c1 | 66.7% | 103% | 98.6% | 102 | 78 | 62.4% | 72.7 | 91.2% | 97.5 | 84.9% | 72.4% | 100% | 57.7% | 131% | 106% | 78.1% | 114% | 100%
9 | CCCCCCCCCCCCCCCCCC1=NCCN1CCO | 7.41% (active) | 78.9% | 70.5% | 82.7 | 115 | 97.9% | 25.7 | 77% | 85.8 | 84.5% | 95% | 91.5% | 101% | 65.2% | 74.3% | 65.1% | 61.3% | 
10 | CCN(C(=O)CCl)C(C)(C)C(SSSC(c1ccc(Cl)cc1)C(C)(C)N(CC)C(=O)CCl)c1ccc(Cl)cc1 (stereo not given) | 17.6% | 51.7% | 77.9% | 107 | 49.3 | 87.5% | 74.3 | 72.3% | 92.5 | 89.8% | 87.1% | 85.8% | 36.4% | 72.6% | 57.1% | 48% | 85.6% | 85.6%
11 | CC1OC(n2c3ccccc3c3c4c(c5c6ccccc6[nH]c5c32)C(=O)N(CCN[C@H]2CCC[C@@H]2N)C4=O)CC(O)C1O (stereo not given in full) | -1.11% (active) | 4.77% (active) | 27.7% | 80.4 | 34.9 | 40.7% | 36.4 | 52.7% | 52.3 | 88.2% | 29% | 46.9% | 29.2% | 17.4% | 6.49% (active) | 24.6% | 17% | 20.2%
12 | Oc1ccc(-c2nc3ccccc3s2)cc1CN(Cc1ccccn1)Cc1ccccn1 | 7.98% (active) | 13.2% | 9.43% (active) | 40.9 | 18 | 7% (active) | 15 | 26.2% | 41.6 | -37.2% (active) | 12.8% | 18.5% | 26.6% | 20.1% | 14.8% | 15.5% | 5.52% (active) | 24.8%
13 | Cc1ccc(C(=O)CC(=O)C(F)(F)C(F)(F)C(F)(F)F)s1 | 99.5% | 102% | 104% | 96.1 | 112 | 104% | 108 | 107% | 105 | 105% | 108% | 103% | 99% | 103% | 105% | 110% | 105% | 112%
14 | CCN(CC)c1ccc2c(cc1=O)[C@@H](NC(C)=O)CCc1cc(OC)c(OC)c(OC)c1-2 | -14.1% (active) | 14.9% | 12.3% | 54.1 | 48.2 | 24.3% | 28 | -24.9% (active) | 40.5 | 85.7% | 82.2% | 1.73% (active) | -43.9% (active) | 23.3% | 14.9% | 3.75% (active) | 22.9% | 5.97% (active)
15 | O=C(/C=C/c1ccccc1Br)c1cccc(OCCCCOc2cccc(C(=O)/C=C/c3ccccc3Br)c2)c1 | 31.8% | -11.7% (active) | 102% | 105 | 101 | 104% | 92.4 | 108% | 102 | 102% | 75.4% | 104% | 97% | 99% | 28.1% | 16.4% | 109% | 101%
16 | CC(C)(C)[Si](C)(C)OC1[C@@H](CNC(N)=O)O[C@@H](n2cnc3c(NC(=O)Nc4ccccc4)ncnc32)[C@H]1O[Si](C)(C)C(C)(C)C (stereo not given in full) | 6.81% (active) | 47.6% | 59.9% | 82.5 | 50.3 | 93.6% | 56.1 | 61.1% | 58.7 | 58.5% | 64.6% | 80.1% | 53% | 62% | 17.9% | 0.343% (active) | 19% | 48.9%
17 | COc1cc(-c2nc(-c3ccc(-c4nc5ccc(F)cc5[nH]4)cc3)no2)cc(OC)c1OC | 32.5% | -15.3% (active) | 5.86% (active) | 72.9 | 30.9 | 85.5% | 47.3 | 36.6% | 30.5 | 13.3% | 8.56% (active) | 35.7% | 46.8% | 55.3% | 41.1% | 28.2% | 81.5% | 11.5%
